# From PubChem BioAssay AID1159580 (chemical genetic matrix, 2015)
# The whole screen tested about 5,500 compounds, of which about 2,000 (36%) were called active. Another 18% or so got no clear call; they are omitted. The list shows a part of the results. Unmarked numbers belong to inactive results. Rule as the data show it: active = normalized growth mostly below about 0.91 (no sharp cut-off); inconclusive = no clear call, values can overlap the other calls; inactive = mostly above about 0.92.
# Experiment: chemical genetic growth profiling, strain panel (AID 1159580);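 also: tested at 20 µM; growth read once vehicle control cultures reached saturation at 30 °C; 1 = growth at the plate median or of vehicle wells; lower values mean less growth of the strain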
# Details: S. cerevisiae deletion strains, growth OD
# [1] = locus YHR030C, strain SLT2, stronger effect = lower value
# [2] = locus YHR079C, strain IRE1, stronger effect = lower value
# [3] = locus YJL095W, strain BCK1, stronger effect = lower value
# [4] = locus YJR066W, strain TOR1, stronger effect = lower value
# [5] = locus YLR113W, strain HOG1, stronger effect = lower value
# [6] = locus YNL183C, strain NPR1, stronger effect = lower value
# [7] = locus YOR231W, strain MKK1, stronger effect = lower value
# [8] = locus YPL256C, strain CLN2, stronger effect = lower value
smiles,measurement,setting,value
O=C(NC(=O)c1ccccc1Cl)Nc1ccc(OC(F)(F)F)cc1,normalized growth,"locus YAL021C, strain ccr4, stronger effect = lower value",1.05
same,normalized growth,"locus YAL026C, strain drs2, stronger effect = lower value",1.02
same,normalized growth,"locus YAL030W, strain snc1, stronger effect = lower value",1.03
same,normalized growth,"locus YBL061C, strain skt5, stronger effect = lower value",1.02
same,normalized growth,"locus YBR009C, strain hhf1, stronger effect = lower value",0.999
same,normalized growth,"locus YBR023C, strain chs3, stronger effect = lower value",1.04
same,normalized growth,"locus YBR171W, strain sec66, stronger effect = lower value",1.05
same,normalized growth,"locus YBR231C, strain swc5, stronger effect = lower value",1.06
same,normalized growth,"locus YBR279W, strain paf1, stronger effect = lower value",1.01
same,normalized growth,"locus YCL011C, strain gbp2, stronger effect = lower value",1.04
same,normalized growth,"locus YCL016C, strain dcc1, stronger effect = lower value",1.04
same,normalized growth,"locus YCL061C, strain MRC1, stronger effect = lower value",1.04
same,normalized growth,"locus YCL069W, strain vba3, stronger effect = lower value",1.04
same,normalized growth,"locus YCR088W, strain abp1, stronger effect = lower value",1.03
same,normalized growth,"locus YDL005C, strain med2, stronger effect = lower value",1.05
same,normalized growth,"locus YDL040C, strain nat1, stronger effect = lower value",1.03
same,normalized growth,"locus YDR001C, strain nth1, stronger effect = lower value",1.02
same,normalized growth,"locus YDR069C, strain doa4, stronger effect = lower value",1.06
same,normalized growth,"locus YDR137W, strain rgp1, stronger effect = lower value",1.06
same,normalized growth,"locus YDR159W, strain sac3, stronger effect = lower value",1.04
same,normalized growth,"locus YDR195W, strain ref2",1.11
same,normalized growth,"locus YDR297W, strain sur2, stronger effect = lower value",1.03
same,normalized growth,"locus YDR334W, strain swr1, stronger effect = lower value",1.04
same,normalized growth,"locus YDR335W, strain msn5, stronger effect = lower value",1.04
same,normalized growth,"locus YDR392W, strain spt3, stronger effect = lower value",1.01
same,normalized growth,"locus YEL003W, strain gim4, stronger effect = lower value",1.03
same,normalized growth,"locus YEL037C, strain rad23, stronger effect = lower value",1.03
same,normalized growth,"locus YEL061C, strain CIN8 (second series), stronger effect = lower value",1.03
same,normalized growth,"locus YER015W, strain faa2, stronger effect = lower value",1.02
same,normalized growth,"locus YER016W, strain bim1, stronger effect = lower value",1.03
same,normalized growth,"locus YER111C, strain swi4, stronger effect = lower value",1.04
same,normalized growth,"locus YER155C, strain BEM2 (second series), stronger effect = lower value",1.07
same,normalized growth,"locus YFR010W, strain ubp6, stronger effect = lower value",1.03
same,normalized growth,"locus YGL167C, strain pmr1, stronger effect = lower value",1.03
same,normalized growth,"locus YGL173C, strain kem1, stronger effect = lower value",1.05
same,normalized growth,"locus YGL227W, strain vid30, stronger effect = lower value",1.03
same,normalized growth,"locus YGL240W, strain doc1, stronger effect = lower value",1.04
same,normalized growth,"locus YGL253W, strain hxk2, stronger effect = lower value",1.03
same,normalized growth,"locus YHR013C, strain ard1, stronger effect = lower value",1.09
same,normalized growth,"locus YHR027C, strain rpn1, stronger effect = lower value",1.04
same,normalized growth,[1],1.07
same,normalized growth,[2],1.07
same,normalized growth,"locus YHR142W, strain chs7, stronger effect = lower value",1.01
same,normalized growth,"locus YJL092W, strain hpr5, stronger effect = lower value",1.03
same,normalized growth,"locus YJL095W, strain BCK1 (second series), stronger effect = lower value",1.02
same,normalized growth,[3],1.06
same,normalized growth,"locus YJL115W, strain asf1, stronger effect = lower value",1.03
same,normalized growth,"locus YJL129C, strain trk1, stronger effect = lower value",1.08
same,normalized growth,"locus YJL154C, strain vps35, stronger effect = lower value",1.04
same,normalized growth,"locus YJL164C, strain tpk1, stronger effect = lower value",1.02
same,normalized growth,"locus YJL166W, strain qcr8, stronger effect = lower value",1.05
same,normalized growth,"locus YJL187C, strain SWE1, stronger effect = lower value",1.03
same,normalized growth,[4],0.971
same,normalized growth,"locus YKL160W, strain elf1, stronger effect = lower value",1.05
same,normalized growth,"locus YKR026C, strain gcn3, stronger effect = lower value",1.04
same,normalized growth,"locus YKR091W, strain srl3, stronger effect = lower value",1.03
same,normalized growth,"locus YLL001W, strain dnm1, stronger effect = lower value",1.06
same,normalized growth,"locus YLL026W, stronger effect = lower value",1.02
same,normalized growth,"locus YLL041C, strain sdh2, stronger effect = lower value",1.03
same,normalized growth,"locus YLR027C, strain aat2, stronger effect = lower value",1.04
same,normalized growth,[5],1.07
same,normalized growth,"locus YLR221C, strain rsa3, stronger effect = lower value",1.05
same,normalized growth,"locus YLR258W, strain gsy2, stronger effect = lower value",1.02
same,normalized growth,"locus YLR262C, strain YPT6 (second series), stronger effect = lower value",1.06
same,normalized growth,"locus YLR320W, strain mms22, stronger effect = lower value",1.06
same,normalized growth,"locus YLR342W, strain FKS1, stronger effect = lower value",1.04
same,normalized growth,"locus YLR357W, strain rsc2, stronger effect = lower value",1.07
same,normalized growth,"locus YLR370C, strain arc18, stronger effect = lower value",1.04
same,normalized growth,"locus YLR384C, strain iki3, stronger effect = lower value",1.03
same,normalized growth,"locus YML120C, strain ndi1, stronger effect = lower value",1.03
same,normalized growth,"locus YMR058W, strain fet3, stronger effect = lower value",1.03
same,normalized growth,"locus YMR125W, strain sto1, stronger effect = lower value",1.06
same,normalized growth,"locus YMR129W, stronger effect = lower value",1.03
same,normalized growth,"locus YMR205C, strain PFK2, stronger effect = lower value",1.07
same,normalized growth,"locus YMR231W, strain pep5, stronger effect = lower value",1.03
same,normalized growth,"locus YNL071W, strain lat1, stronger effect = lower value",1.05
same,normalized growth,[6],0.985
same,normalized growth,"locus YNL209W, strain ssb2, stronger effect = lower value",1.03
same,normalized growth,"locus YNL248C, strain rpa49, stronger effect = lower value",1.07
same,normalized growth,"locus YNL322C, strain KRE1 (second series), stronger effect = lower value",1.05
same,normalized growth,"locus YNR049C, strain mso1, stronger effect = lower value",1.03
same,normalized growth,"locus YOR001W, strain rrp6, stronger effect = lower value",1.01
same,normalized growth,"locus YOR070C, strain gyp1, stronger effect = lower value",1.05
same,normalized growth,"locus YOR080W, strain dia2, stronger effect = lower value",1.05
same,normalized growth,"locus YOR083W, strain WHI5, stronger effect = lower value",1.05
same,normalized growth,"locus YOR106W, strain vam3, stronger effect = lower value",1.07
same,normalized growth,[7],1.07
same,normalized growth,"locus YOR265W, strain rbl2, stronger effect = lower value",1.03
same,normalized growth,"locus YOR270C, strain vph1, stronger effect = lower value",1.1
same,normalized growth,"locus YOR290C, strain snf2, stronger effect = lower value",1.07
same,normalized growth,"locus YPL051W, strain arl3, stronger effect = lower value",1.07
same,normalized growth,"locus YPL078C, strain atp4, stronger effect = lower value",1.06
same,normalized growth,"locus YPL106C, strain sse1, stronger effect = lower value",1.02
same,normalized growth,"locus YPL240C, strain hsp82, stronger effect = lower value",1.01
same,normalized growth,[8],1.11
CC(=O)/C(C#N)=N\Nc1ccc(F)cc1,normalized growth,"locus YAR019C, strain CDC15, stronger effect = lower value",0.429 (active)
same,normalized growth,"locus YBL105C, strain PKC1, stronger effect = lower value",0.519 (active)
same,normalized growth,"locus YBR135W, strain CKS1, stronger effect = lower value",0.782 (active)
same,normalized growth,"locus YBR136W, strain MEC1, stronger effect = lower value",0.583 (active)
same,normalized growth,"locus YBR160W, strain CDC28, stronger effect = lower value",0.723 (active)
same,normalized growth,"locus YDL017W, strain CDC7, stronger effect = lower value",0.584 (active)
same,normalized growth,"locus YDL028C, strain MPS1, stronger effect = lower value",0.728 (active)
same,normalized growth,"locus YDL101C, strain DUN1, stronger effect = lower value",0.201 (active)
same,normalized growth,"locus YDL214C, strain PRR2, stronger effect = lower value",0.118 (active)
same,normalized growth,"locus YDR052C, strain DBF4, stronger effect = lower value",0.957
same,normalized growth,"locus YDR054C, strain cdc34, stronger effect = lower value",0.525 (active)
same,normalized growth,"locus YDR226W, strain ADK1, stronger effect = lower value",0.978
same,normalized growth,"locus YDR477W, strain SNF1, stronger effect = lower value",0.127 (active)
same,normalized growth,"locus YER123W, strain YCK3, stronger effect = lower value",0.115 (active)
same,normalized growth,"locus YER133W, strain GLC7, stronger effect = lower value",0.17 (active)
same,normalized growth,"locus YFL009W, strain cdc4, stronger effect = lower value",0.631 (active)
same,normalized growth,"locus YFL029C, strain CAK1, stronger effect = lower value",0.468 (active)
same,normalized growth,"locus YFR003C, strain YPI1, stronger effect = lower value",0.633 (active)
same,normalized growth,"locus YFR019W, strain FAB1, stronger effect = lower value",0.115 (active)
same,normalized growth,"locus YFR028C, strain CDC14, stronger effect = lower value",0.699 (active)
same,normalized growth,"locus YGR040W, strain KSS1, stronger effect = lower value",0.137 (active)
same,normalized growth,"locus YGR052W, strain FMP48, stronger effect = lower value",0.185 (active)
same,normalized growth,"locus YGR092W, strain DBF2, stronger effect = lower value",0.102 (active)
same,normalized growth,[1],0.108 (active)
same,normalized growth,[2],0.138 (active)
same,normalized growth,"locus YHR082C, strain KSP1, stronger effect = lower value",0.171 (active)
same,normalized growth,"locus YHR205W, strain SCH9, stronger effect = lower value",0.102 (active)
same,normalized growth,"locus YIL147C, strain SLN1, stronger effect = lower value",0.585 (active)
same,normalized growth,[3],0.12 (active)
same,normalized growth,"locus YJL128C, strain PBS2, stronger effect = lower value",0.316 (active)
same,normalized growth,"locus YJL157C, strain FAR1, stronger effect = lower value",0.102 (active)
same,normalized growth,"locus YJR066W, strain TOR1 (second series), stronger effect = lower value",0.107 (active)
same,normalized growth,[4],0.137 (active)
same,normalized growth,"locus YKL048C, strain ELM1, stronger effect = lower value",0.14 (active)
same,normalized growth,"locus YKL067W, strain YNK1, stronger effect = lower value",0.117 (active)
same,normalized growth,"locus YKL101W, strain HSL1, stronger effect = lower value",0.118 (active)
same,normalized growth,"locus YKL193C, strain SDS22, stronger effect = lower value",0.455 (active)
same,normalized growth,"locus YKL203C, strain TOR2, stronger effect = lower value",0.126 (active)
same,normalized growth,[5],0.178 (active)
same,normalized growth,"locus YLR133W, strain CKI1, stronger effect = lower value",0.118 (active)
same,normalized growth,"locus YLR403W, strain SFP1, stronger effect = lower value",0.0142 (active)
same,normalized growth,"locus YML070W, strain DAK1, stronger effect = lower value",0.123 (active)
same,normalized growth,"locus YMR001C, strain CDC5, stronger effect = lower value",0.458 (active)
same,normalized growth,"locus YMR205C, strain PFK2 (second series), stronger effect = lower value",0.132 (active)
same,normalized growth,"locus YMR277W, strain FCP1, stronger effect = lower value",0.349 (active)
same,normalized growth,"locus YNL006W, strain LST8, stronger effect = lower value",0.57 (active)
same,normalized growth,"locus YNL020C, strain ARK1, stronger effect = lower value",0.123 (active)
same,normalized growth,"locus YNL161W, strain CBK1, stronger effect = lower value",0.409 (active)
same,normalized growth,[6],0.147 (active)
same,normalized growth,"locus YNL207W, strain RIO2, stronger effect = lower value",0.632 (active)
same,normalized growth,"locus YNL222W, strain SSU72, stronger effect = lower value",0.487 (active)
same,normalized growth,"locus YNL307C, strain MCK1 (second series), stronger effect = lower value",0.126 (active)
same,normalized growth,"locus YOL078W, strain AVO1, stronger effect = lower value",0.568 (active)
same,normalized growth,"locus YOL136C, strain PFK27, stronger effect = lower value",0.114 (active)
same,normalized growth,"locus YOR061W, strain CKA2, stronger effect = lower value",0.127 (active)
same,normalized growth,"locus YOR119C, strain RIO1, stronger effect = lower value",0.131 (active)
same,normalized growth,[7],0.136 (active)
same,normalized growth,"locus YOR329C, strain SCD5, stronger effect = lower value",0.488 (active)
same,normalized growth,"locus YPL031C, strain PHO85, stronger effect = lower value",0.124 (active)
same,normalized growth,"locus YPL153C, strain RAD53, stronger effect = lower value",0.132 (active)
same,normalized growth,"locus YPL204W, strain HRR25, stronger effect = lower value",0.124 (active)
same,normalized growth,"locus YPL209C, strain IPL1, stronger effect = lower value",0.587 (active)
same,normalized growth,[8],0.181 (active)
same,normalized growth,"locus YPR025C, strain CCL1, stronger effect = lower value",0.631 (active)
same,normalized growth,"strain NNK1, stronger effect = lower value",0.344 (active)
same,normalized growth,"strain TSCII, stronger effect = lower value",0.512 (active)
